PubChem BioAssay
Measured potencies and affinities stand elsewhere. Calls of active or inactive are those of the source. How the calls were made is not given here.

The compounds below were run against Plasmodium falciparum protein kinase 6 (PK6, PF3D7_1337100) (UniProt Q8IDW1) (assay: PfPK6 kinase inhibitors, biochemical, TCAMS library (AID 1159586)). Conditions: recombinant PfPK6, Kinase-Glo ATP depletion luminescence.
Sequence of Plasmodium falciparum protein kinase 6 (PK6, PF3D7_1337100) (Q8IDW1 1-305): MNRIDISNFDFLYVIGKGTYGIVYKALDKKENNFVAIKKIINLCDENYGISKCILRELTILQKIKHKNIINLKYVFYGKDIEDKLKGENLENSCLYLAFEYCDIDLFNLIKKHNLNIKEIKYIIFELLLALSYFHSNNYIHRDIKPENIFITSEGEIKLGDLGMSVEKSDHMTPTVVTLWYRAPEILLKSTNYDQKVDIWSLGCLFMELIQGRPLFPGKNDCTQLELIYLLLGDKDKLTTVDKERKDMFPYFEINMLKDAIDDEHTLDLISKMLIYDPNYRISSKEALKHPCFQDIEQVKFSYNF

SMILES	outcome
CCc1nc2c(cnn2CC)c(NC2CCOCC2)c1CNC(=O)c1ccoc1C	inactive
CCOC(=O)c1cc(C(=O)NCCCCN2CCC(c3ccc(CC)cc3OCC)CC2)ccc1-c1ccc(C(F)(F)F)cc1	inactive
Cn1cnc2c(SCc3ccc(OCc4ccccc4)cc3)ncnc21	inactive
COc1ccc(/C=C/C(=O)Nc2ccc(-c3ccncc3)cc2)cc1CCCN(C)C	inactive
C/C=C/COc1ccc2ccccc2c1CNCCCCCCCCNCc1c(OC/C=C/C)ccc2ccccc12	inactive
N=c1c(C(=O)NCc2ccccc2)cc2c(=O)n3ccccc3nc2n1CCc1ccccc1	inactive
CCOc1ccc2nc(C)cc(NN=Cc3cccc(F)c3)c2c1	inactive
Nc1nc2ncn(COC(COCc3ccccc3)COCc3ccccc3)c2c(=O)[nH]1 (tested in a mixture with another compound)	inactive
N#Cc1cccc(NC(=O)c2cccc(S(=O)(=O)NC3CCN(CC4CCCCC4)C3)c2)c1 (stereo not given)	inactive
O=C(COc1ccccc1)N(Cc1ccc(-c2ccc(CNC3Cc4ccccc4C3)cc2)cc1)C1CCNCC1	inactive
Cc1ccccc1CNc1noc(-c2sccc2Br)n1	inactive
CCOC(=O)[C@H](Cc1cc([N+](=O)[O-])c(Oc2ccc(OC)c(Cc3ccc(OC)c(C(C)C)c3)c2)c([N+](=O)[O-])c1)NC(=O)C(F)(F)F	inactive
CCC1N=C(N)N=C(N)N1OCc1ccc(Cl)c(Cl)c1 (stereo not given)	inactive
CC(C)(C)c1ccccc1OCCCON1C(N)=NC(N)=NC1(C)C	inactive
COc1ccccc1-c1cccc2c(NC(=O)Nc3ccc4nccc(N5CCN(C)CC5)c4c3)ccnc12	inactive
